Assay outcomes from PubChem BioAssay.
GSH bead fluor – compound fluoresces at 488/530 nm on GSH beads. GSH beads flow cytometry, compound fluorescence 488/530 nm; stronger effect = higher value. 0.25% of 190,000 active. AID 1776. fluorescence (KMESF) at 10 µM; in the data active = fluorescence above about 89;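 also: glutathione beads carrying GST-tagged Bcl family fusion proteins plus one bare bead set; values are compound well signal with DMSO vehicle wells as background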
Avidin fluor – compound fluoresces at 488/530 nm on avidin beads | 0.38% of 220,000 active | fluorescence (KMESF) at 10 µM | compound fluorescence 488/530 nm, flow cytometry; stronger effect = higher value; in the data active = fluorescence above about 47
RGS4-Gao reg – human RGS4-Galphao interaction regulation | P09471 | 0.33% of 220,000 active | Multiplexed bead flow cytometry, RGS4-Galphao binding; actives lie on both sides | binding response (% of control), % at 10 µM | AID 1415; in the data active = binding response below about 49% or above about 150%; inactive = in between;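 also: fluorescent Galphao activated with aluminum fluoride binding bead-coupled RGS4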
Target sequence (P09471 whole entry, looked up): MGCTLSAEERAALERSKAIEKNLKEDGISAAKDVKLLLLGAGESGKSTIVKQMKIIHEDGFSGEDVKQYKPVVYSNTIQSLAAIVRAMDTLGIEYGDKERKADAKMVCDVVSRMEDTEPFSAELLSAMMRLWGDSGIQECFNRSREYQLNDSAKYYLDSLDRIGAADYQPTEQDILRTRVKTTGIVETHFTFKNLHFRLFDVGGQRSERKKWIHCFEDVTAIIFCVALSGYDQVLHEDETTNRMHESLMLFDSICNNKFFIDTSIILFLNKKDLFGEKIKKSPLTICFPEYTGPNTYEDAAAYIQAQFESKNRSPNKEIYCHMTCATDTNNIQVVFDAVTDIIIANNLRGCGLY
RGS7-Gao reg – human RGS7-Galphao interaction regulation; P09471; Multiplexed bead flow cytometry, RGS7-Galphao binding; actives lie on both sides; binding response (% of control), % at 10 µM; 0.35% of 220,000 active; AID 1439; in the data active = binding response below about 49% or above about 150%; inconclusive = no clear call, values can overlap the other calls; inactive = in between;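 also: fluorescent Galphao held in activated GDP-AlF4 state binding bead-coupled RGS7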
RGS8-Gao – human RGS8-Galphao interaction regulation | response (percent of control binding), % at 10 µM | P09471 | 0.34% of 220,000 active | multiplexed bead flow cytometry, RGS8-Galphao binding; actives lie on both sides; in the data active = response below about 60% or above about 140%; inactive = in between;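 also: Galphao activated as the GDP aluminium fluoride complex binding bead-coupled RGS8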
RGS16-Gao – regulators of human RGS16-Galphao interaction. bead-based flow cytometry RGS16-Galphao binding, fluorescence; actives lie on both sides. binding response (% of control), % at 10 µM. 0.38% of 220,000 active;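 also: Galphao activated by GDP with aluminum fluoride before binding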
RGS4-Gao HTS – regulators of human RGS4-Galphao interaction. RGS4–Galpha-o binding response, % at 10 µM. 99% of 1,600 active. multiplexed bead flow cytometry, RGS–Galpha-o binding. shares compounds with RGS16-Gao;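 also: fluorescently labeled Galpha-o bound to GDP with aluminium fluoride binding biotinylated RGS beads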
Target sequence (P09471 whole entry, looked up): as above
Target sequence (P49798 whole entry, looked up): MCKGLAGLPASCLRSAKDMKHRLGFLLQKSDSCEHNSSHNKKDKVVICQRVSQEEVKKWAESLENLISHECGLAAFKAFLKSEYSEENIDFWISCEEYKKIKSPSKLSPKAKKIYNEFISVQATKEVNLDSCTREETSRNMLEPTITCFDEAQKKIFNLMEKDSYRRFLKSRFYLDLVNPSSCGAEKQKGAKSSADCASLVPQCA
Avidin counter – biotin-avidin bead binding disruption counter-screen; shares compounds with RGS16-Gao; streptavidin beads, fluorescein-biotin binding, flow cytometry; inhibition, % at 10 µM; 1,700 tested, under 10 active; AID 1783;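 active = inhibition above 50%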;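 also: median green fluorescence of gated singlet beads compared with DMSO control wells; 0% = DMSO wells and 100% = complete loss of bead fluorescence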
RGS8-Gao confirm – confirmation of regulators of human RGS8-Galphao interaction; shares compounds with RGS16-Gao; bead-based flow cytometry RGS8-Galphao binding, fluorescence; actives lie on both sides; binding response (% of control), % at 10 µM; 3% of 1,700 active; AID 1836; in the data active = binding response below about 72% or above about 130%; inactive = in between;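 also: Galphao activated as GDP AlF4 complex before binding bead RGS8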
RGS7-Gao single – confirmation of regulators of human RGS7-Galphao interaction. response (percent of control binding), % at 10 µM. 7.8% of 1,700 active. AID 1837. bead-based flow cytometry RGS7-Galphao binding; actives lie on both sides. shares compounds with RGS16-Gao; in the data active = response below about 75% or above about 130%; inactive = in between;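 also: fluorescent Galphao activated with GDP and aluminum fluoride binding bead-coupled RGS7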
RGS16-Gao single – confirmation of regulators of human RGS16-Galphao interaction. shares compounds with RGS16-Gao. bead-based flow cytometry, RGS16-Galphao binding; actives lie on both sides. response (% of control binding), % at 10 µM. 4% of 1,700 active; in the data active = response below about 74% or above about 130%; inactive = in between;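 also: Galphao activated as the GDP aluminium fluoride complex binding bead-coupled RGS16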
RGS4-Gao confirm – RGS4-Galphao interaction regulation, single point confirmation; binding response (% of control), % at 10 µM; RGS4-Galphao binding, multiplexed bead flow cytometry; actives lie on both sides; 4% of 1,700 active; shares compounds with RGS16-Gao; AID 1840; in the data active = binding response below about 74% or above about 130%; inactive = in between
RGS19-Gao conf – confirmation of regulators of human RGS19-Galphao interaction. shares compounds with RGS16-Gao. bead-based flow cytometry RGS19-Galphao binding; actives lie on both sides. response (percent of control binding), % at 10 µM. 5% of 1,700 active. AID 1841; in the data active = response below about 50% or above about 160%; inactive = in between;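 also: 100% = no compound control and 0% = blank background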
* = called active by the depositor; ? = inconclusive; · = not tested or not shown; [ ] = dose if it differs, or a comment. Shown are actives, neighbours in structure and some others; about 1.2% of the full set was active somewhere. Unless noted, no rule for the calls is given here.

SMILES	GSH bead fluor	Avidin fluor	RGS4-Gao reg	RGS7-Gao reg	RGS8-Gao	RGS16-Gao	RGS4-Gao HTS	Avidin counter	RGS8-Gao confirm	RGS7-Gao single	RGS16-Gao single	RGS4-Gao confirm	RGS19-Gao conf
Cc1ccc(C(=O)NCc2n[nH]c(=S)n2-c2ccccc2)cc1[N+](=O)[O-]	15	8	94	99	98	91	·	·	·	·	·	·	·
O=c1c2ccccc2sn1-c1ccccc1	15	6	78	91	18*	-5.3*	78*	-2	25*	85	0.1*	78	-0.4*
CC(=O)CC1=NC(C)(C)Cc2ccccc21	14	2	29*	24*	18*	16*	·	-2	102	109	104	104	100
O=C1NC(=Nc2ccccc2)CS1	·	7	98	?	98	98	·	·	·	·	·	·	·
CC(C)CCOc1cccc(OCC(=O)O)c1	63	84*	422*[activator]	375*[activator]	130	352*[activator]	·	4	97	72*	87	85	58
CCC(C)(C)c1nnc(NC(=O)c2cccc([N+](=O)[O-])c2)s1	12	2	89	89	75	20*	89*	2	103	105	109	107	92
COc1ccc(NC(=O)CC(NCCc2ccccc2)C(=O)O)c(OC)c1 (configuration not stated)	13	23	99	99	101	101	·	·	·	·	·	·	·
C[n+]1cccc(C(=O)NCC2CCCO2)c1 (configuration not stated)	12	6	117	112	147*[activator]	308*[activator]	117*	0	99	101	100	101	98
CCn1c(Sc2nc(C)nc3scc(-c4cccs4)c23)n[nH]c1=O	41	·	·	·	·	·	·	0	99	101	97	101	85
CS(=O)(=O)c1ncc(CO)n1Cc1ccccc1	19	9	101	?	100	100	·	·	·	·	·	·	·
COc1ccc(OCC(=O)N2CCN(c3nnc(-c4ccccc4)c4ccccc34)CC2)cc1	18	-1	12*	15*	22*	8.3*	·	-1	111	120	115	115	99
Cc1cc(N)ccc1N1CCCC1	0	1	58	50	54*	39	58*	·	·	·	·	·	·
COC(=O)c1c(-c2ccc(C(C)(C)C)cc2)csc1NC(=O)C1C2CCC(O2)C1C(=O)O (configuration not stated)	10	3	94	125	75	5.6*	94*	3	84	135*[activator]	73*	96	76
CC1=C(C(N)=O)C(c2cccs2)n2nc(-c3cccc(C)c3)nc2N1 (configuration not stated)	17	8	34*	31*	34*	26	·	1	100	101	98	98	92
Nc1nc(-c2ccc(Cl)cc2)cc(C(F)(F)F)n1	8	7	126	118	142*[activator]	280	126*	-2	102	151*[activator]	111	126*[activator]	128
CN(C)S(=O)(=O)c1ccc2[nH]cc(/C=C/c3nc4ccccc4c(=O)n3-c3ccccc3)c2c1	16	34	101	101	102	99	·	·	·	·	·	·	·
COc1ccc(-n2c3c(c(=O)[nH]c2=O)C(NC(C)=O)(C(F)(F)F)C(=O)N3)cc1 (configuration not stated)	8	16	99	102	95	76	·	·	·	·	·	·	·
Cc1ccc(N2CN(Cc3cccnc3)CNC2=S)cc1	17	17	105	102	102	102	·	·	·	·	·	·	·
Cc1ccc(CNc2cnn(C34CC5CC(CC(C5)C3)C4)c(=O)c2Cl)cc1	22	-2	0.2*	7.4*	11*	5.8*	·	-1	99	94	98	92	101
CCOCCCNC(C(=O)Nc1ccc(OC)c(Cl)c1)c1ccccc1 (configuration not stated)	11	10	109	?	108	109	·	·	·	·	·	·	·
COc1ccc(N2CCN(C(CNC(=O)OCc3ccccc3)c3ccco3)CC2)cc1 (configuration not stated)	17	13	104	106	124	189*[activator]	104*	3	103	99	101	100	98
NC1=C(O)C(=O)C(c2ccccc2)O1 (configuration not stated)	·	7	101	?	104	105	·	·	·	·	·	·	·
CC1(C)CC(NC(=O)c2ccccc2C(=O)NC2CC(C)(C)NC(C)(C)C2)CC(C)(C)N1	12	9	99	96	101	99	·	·	·	·	·	·	·
CC1CC(OCC(O)C[N+]2(C)CCOCC2)CC(C)(C)C1 (configuration not stated)	14	5	22*	21*	30*	17*	·	0	108	106	109	105	109
COc1cccc(/C=N/n2c(N)c(S(=O)(=O)c3cccs3)c3nc4ccccc4nc32)c1	53	7	100	101	101	100	·	·	·	·	·	·	·
Cc1ccc(C(=O)NC(O)C(Cl)Cl)cc1 (configuration not stated)	19	2	161*[activator]	113	104	175*[activator]	·	2	103	103	102	102	107
CC(C)(C)c1ccc(N=C2SCC(=O)N2Cc2cccs2)cc1	·	4	100	?	103	103	·	·	·	·	·	·	·
CCCCc1ccc(NC(=O)CN2NS(=O)(=O)c3ccccc3C2=O)cc1	12	5	87	88	81	-6.9*	87*	·	·	·	·	·	·
NNC(=O)c1csc(CS(=O)(=O)c2ccc(Cl)cc2)n1	·	12	111	?	86	101	·	0	109	116	111	111	97
